According to PubChem BioAssay (Tox21):
Records with an inconclusive call do not appear. Activity calls are given as the source filed them. Unless noted, calls follow the shape of the dose curve; as a rule, active = well fitted curve in the direction sought with a large enough effect in the repeat runs; inconclusive = weak or mixed curves; inactive = no such curve, though single readings can be large; an effect the other way counts as inactive or inconclusive.

Tests used:
[1] = qHTS assay for small molecule agonists of the p53 signaling pathway (AID 651631; calls by dose curve; also: nearly all actives have a fitted effect of over 15% in size)
Outline: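 We treat p53RE-bla HCT-116 cells with compounds for 16 h at 37 °C, add LiveBLAzer B/G FRET substrate for 2 h at room temperature, and measure fluorescence intensity.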

[2] = qHTS assay for small molecules that induce genotoxicity in human embryonic kidney cells expressing luciferase-tagged ATAD5 (AID 651632); also: nearly all actives have a fitted effect of over 15% in size
Outline: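 ATAD5-luc HEK293T, 2,000 cells/well; cpd or DMSO pin-transferred; 16 hr, 37C/5% CO2; Amplite 30 min RT; luminescence.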

[3] = qHTS assay for small molecule agonists of the p53 signaling pathway - cell viability (AID 651633; calls by dose curve;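 also: p53RE-bla HCT reporter cells with a stable beta-lactamase p53 reporter; series mostly up to about 83 µM; nearly all actives have a fitted effect of over 30% in size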)
Outline: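 p53RE-bla cells were treated with compound for 16 hours at 37 C. Cytotoxicity was then measured as CellTiter-Glo luminescence after 30 min at room temperature.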

[4] = qHTS assay for small molecules that induce genotoxicity in human embryonic kidney cells expressing luciferase-tagged ATAD5 - cell viability (AID 651634; calls by dose curve; also: nearly all actives have a fitted effect of over 25% in size)
Outline: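 Fluorescence from CellTiter-Fluor, reporting protease activity within live cells, served as the viability read-out. HEK293T cells carrying luciferase-tagged ATAD5 had been treated with compound for 15.5 hr at 37C.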

[5] = qHTS assay for small molecule disruptors of the mitochondrial membrane potential - cell viability (AID 720634; calls by dose curve;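 also: human HepG2 liver cancer cells; series mostly up to about 83 µM; nearly all actives have a fitted effect of over 20% in size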)
Outline: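 Cells: HepG2, 2,000/well, attached overnight. Compound 1 hr, 37 C/5% CO2. +m-MPI dye, +CellTiter-Glo 30 min RT. Readout: luminescence (ATP).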

[6] = qHTS assay to test for compound auto fluorescence at 590 nm (red) in HepG2 cells (AID 720674)
Outline: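 Seeding: 2,000 HepG2 cells/well, MEM/10% FBS, overnight 37 C. Dosing: compound vs DMSO. Incubation: 1 hr, 37 C, 5% CO2. Read: fluorescence 540 ex/590 em, Rose Bengal sodium as red reference.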

[7] = qHTS assay to test for compound auto fluorescence at 535 nm (green) in HepG2 cells (AID 720675)
[8] = qHTS assay to test for compound auto fluorescence at 460 nm (blue) in HEK293 cells (AID 720678)
Outline: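 Triamterene serves as the blue fluorophore standard. Compound signal at 405/460 nm is read in HEK293 wells (2,000 cells, 10% dialyzed FBS) after overnight treatment at 37C.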

[9] = qHTS assay to test for compound auto fluorescence at 590 nm (red) in HEK293 cells (AID 720679)
Outline: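 We plated HEK293 cells in 10% dialyzed FBS medium, let them adhere for 4-5 hr, then added 23 nL compound. Overnight at 37C and 5% CO2 preceded fluorescence measurement at 540/590nm.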

[10] = qHTS assay to test for compound auto fluorescence at 535 nm (green) in HEK293 cells (AID 720680)
[11] = qHTS assay to test for compound auto fluorescence at 535 nm (green) in HEK293 cell free culture (AID 720682)
Outline: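 Green-channel intensity (Ex/Em 485/535 nm) was recorded from compound-treated wells containing only DMEM with 10% FBS. Fluorescein provided the equivalency standard.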

[12] = qHTS assay to test for compound auto fluorescence at 590 nm (red) in HEK293 cell free culture (AID 720683)
Outline: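 Cell-free wells of DMEM with 10% FBS received compound, and intrinsic fluorescence was read at excitation/emission 540/590 nm. Values expressed as equivalence to Rose Bengal sodium.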

[13] = qHTS assay to test for compound auto fluorescence at 590 nm (red) in HepG2 cell free culture (AID 720684)
Outline: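 Compounds are added to culture medium (MEM, 10% FBS) lacking cells, then fluorescence is read at excitation 540 nm, emission 590 nm, with Rose Bengal sodium as the equivalency standard.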

[14] = qHTS assay to test for compound auto fluorescence at 460 nm (blue) in HepG2 cell free culture (AID 720685)
Outline: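 Compound (23 nL) or DMSO pinned into cell-free MEM with 10% FBS; blue fluorescence read at 405/460 nm excitation/emission, expressed as auto-fluorescence equivalency to triamterene.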

[15] = qHTS assay to test for compound auto fluorescence at 535 nm (green) in HepG2 cell free culture (AID 720686)
[16] = qHTS assay to test for compound auto fluorescence at 460 nm (blue) in HepG2 cells (AID 720687)
Outline: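 HepG2 cells in MEM with 10% FBS, attached overnight at 37 C, were exposed to compound or DMSO for 1 hr at 37 C, 5% CO2. Blue fluorescence was read at 405/460 nm, with triamterene as reference fluorophore.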

[17] = qHTS assay to test for compound auto fluorescence at 460 nm (blue) in HEK293 cell free culture (AID 720681)
Outline: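 Compounds were added to cell-free DMEM with 10% FBS and fluorescence read directly. The blue channel used 405 nm excitation and 460 nm emission, with triamterene as the reference fluorophore.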

[18] = molecular target: Glucocorticoid receptor (Homo sapiens) (UniProt P04150); assay: qHTS assay to identify small molecule antagonists of the glucocorticoid receptor (GR) signaling pathway (AID 720692; active = well fitted inhibition curve with a large enough effect in the signal ratio in the repeat runs, not every such curve was filed as active; the % refers to the signal ratio)
Glucocorticoid receptor (Homo sapiens), sequence (P04150 whole entry, looked up): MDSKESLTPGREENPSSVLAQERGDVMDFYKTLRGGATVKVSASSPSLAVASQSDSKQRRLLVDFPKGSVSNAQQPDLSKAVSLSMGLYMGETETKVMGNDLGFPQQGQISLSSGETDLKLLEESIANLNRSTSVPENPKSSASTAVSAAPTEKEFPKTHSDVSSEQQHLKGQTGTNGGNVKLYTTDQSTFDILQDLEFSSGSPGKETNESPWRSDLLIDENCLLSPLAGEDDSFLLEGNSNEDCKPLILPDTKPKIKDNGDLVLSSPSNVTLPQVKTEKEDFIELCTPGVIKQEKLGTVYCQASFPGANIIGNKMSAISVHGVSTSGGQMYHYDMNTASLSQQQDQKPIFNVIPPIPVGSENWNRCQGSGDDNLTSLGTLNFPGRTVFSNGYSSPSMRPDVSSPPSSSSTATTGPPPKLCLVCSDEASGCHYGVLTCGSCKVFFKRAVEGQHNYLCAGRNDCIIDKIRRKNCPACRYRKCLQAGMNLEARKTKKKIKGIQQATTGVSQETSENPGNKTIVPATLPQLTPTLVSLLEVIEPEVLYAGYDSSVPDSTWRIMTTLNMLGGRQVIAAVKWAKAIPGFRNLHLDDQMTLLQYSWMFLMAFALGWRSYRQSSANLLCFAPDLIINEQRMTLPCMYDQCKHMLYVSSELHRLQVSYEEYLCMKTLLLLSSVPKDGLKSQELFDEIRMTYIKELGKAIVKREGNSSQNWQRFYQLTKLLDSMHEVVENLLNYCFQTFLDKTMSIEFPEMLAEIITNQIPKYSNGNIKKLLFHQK
Outline: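 HeLa GR-bla cells; cmpd + dex 5 nM final, 18 h 37 C; LiveBLAzer B/G FRET substrate 2 h RT; fluorescence intensity read. Antagonist mode, qHTS.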

[19] = molecular target: Glucocorticoid receptor (Homo sapiens) (UniProt P04150); assay: qHTS assay to identify small molecule agonists of the glucocorticoid receptor (GR) signaling pathway (AID 720691; active = well fitted activation curve with a large enough effect in the signal ratio in the repeat runs, not every such curve was filed as active; the % refers to the signal ratio)
Outline: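 Fluorescence intensity from LiveBLAzer B/G FRET substrate (2 h, room temperature) reports beta-lactamase expression driven by the glucocorticoid response element in GR-bla HeLa cells after 18 h compound exposure at 37 C.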

[20] = qHTS assay for small molecule disruptors of the mitochondrial membrane potential (AID 720635)
Outline: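 HepG2 cells exposed to compound 1 hr at 37C, then Mito-MPS dye 30 min. Ratio read of aggregate (540/590 nm) versus monomer (490/535 nm) fluorescence.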
% is scaled to controls: 0 for no effect and ±100 for the full control effect.

C=CCCCCCCCCC(=O)OCC
inactive: Potency [1] | Potency [2] | Potency [3] | Potency [4] | outcome [5] | outcome [6] | outcome [7] | outcome [8] | outcome [9] | outcome [10] | outcome [11] | outcome [12] | outcome [13] | outcome [14] | outcome [15] | outcome [16]

CC(=O)Nc1ccc(OCC(O)CNC(C)C)cc1 (stereo not given)
inactive: Potency [1] | Potency [2] | Potency [3] | Potency [4] | outcome [5] | outcome [7] | outcome [8] | outcome [9] | outcome [10] | outcome [17] | outcome [11] | outcome [12] | outcome [13] | outcome [14] | outcome [15] | outcome [16] | Potency [18]

CC(=O)c1ccc2ccccc2c1
inactive: Potency [1] | Potency [2] | Potency [3] | Potency [4] | outcome [6] | outcome [7] | outcome [8] | outcome [9] | outcome [10] | outcome [17] | outcome [11] | outcome [12] | outcome [13] | outcome [14] | outcome [15] | Potency [19] | Potency [18]

CO[Si](C)(OC)c1ccccc1
inactive: Potency [1] | Potency [2] | Potency [3] | Potency [4] | outcome [6] | outcome [7] | outcome [8] | outcome [9] | outcome [10] | outcome [11] | outcome [13] | outcome [14] | outcome [15] | outcome [16] | Potency [19]

CC1(C)OC[C@@H](COC(=O)CCc2ccc(OC[C@@H](O)CNCCNC(=O)N3CCOCC3)cc2)O1
inactive: Potency [1] | Potency [2] | Potency [3] | outcome [5] | Potency [20] | outcome [6] | outcome [7] | outcome [8] | outcome [9] | outcome [10] | outcome [17] | outcome [11] | outcome [12] | outcome [13] | outcome [14] | outcome [15] | outcome [16] | Potency [19] | Potency [18]

Cc1cc(C)c(N=Nc2c(O)c(S(=O)(=O)O)cc3cc(S(=O)(=O)O)ccc23)cc1C
inactive: activation [1] -4.32% [at 8.3 µM] | activation [2] 1.99% [at 8.08 µM] | activity change, negative = cytotoxicity [3] 11.3% [at 8.08 µM] | activity, negative = cytotoxicity [4] -13.8% [at 8.08 µM] | activity change, negative = cytotoxicity [5] -3.07% [at 8.08 µM] | fluorescence, relative to Rose Bengal [6] 0.0524% [at 9.17 µM] | fluorescence, % of fluorescein control [7] -0.0414% [at 9.17 µM] | fluorescence, % of fluorescent control [9] -0.166% [at 9.17 µM] | fluorescence, % of fluorescein [10] -0.0092% [at 9.17 µM] | fluorescence, % of fluorescent control [17] -0.0769% [at 9.17 µM] | activity change [11] 0.0216% [at 9.17 µM] | fluorescence, % of Rose Bengal [13] 0.0175% [at 9.17 µM] | fluorescence, % of fluorescent control [14] -0.11% [at 9.17 µM] | fluorescence, % of fluorescein control [15] -0.0747% [at 9.17 µM] | fluorescence, % of fluorescent control [16] -0.0207% [at 9.17 µM] | activation [19] -1.47% [at 6.9 µM] | activity change, negative = inhibition [18] 0.597% [at 7.04 µM]

O=[N+]([O-])c1ccc(/C=N\O)o1
inactive: Potency [1] | Potency [2] | Potency [3] | Potency [4] | outcome [5] | outcome [7] | outcome [8] | outcome [9] | outcome [10] | outcome [17] | outcome [11] | outcome [12] | outcome [13] | outcome [14] | outcome [15] | outcome [16] | Potency [18]

CCCCCCC1CCC(=O)O1 (stereo not given)
inactive: Potency [1] | Potency [2] | Potency [3] | Potency [4] | outcome [5] | outcome [6] | outcome [7] | outcome [8] | outcome [9] | outcome [17] | outcome [11] | outcome [12] | outcome [13] | outcome [14] | outcome [15] | outcome [16]

CCCCN1C=CN(C)C1
inactive: Potency [1] | Potency [2] | Potency [3] | Potency [4] | outcome [5] | fluorescence, relative to Rose Bengal [6] -0.0028% [at 18.6 µM] | fluorescence, % of fluorescein control [7] -0.0563% [at 18.6 µM] | fluorescence, % of triamterene [8] 0.173% [at 18.6 µM] | fluorescence, % of fluorescent control [9] -0.0345% [at 18.6 µM] | fluorescence, % of fluorescein [10] -0.0653% [at 18.6 µM] | activity change [11] 0.0078% [at 18.6 µM] | fluorescence, % of Rose Bengal [13] 0.057% [at 18.6 µM] | fluorescence, % of fluorescent control [14] -0.0433% [at 18.6 µM] | fluorescence, % of fluorescein control [15] -0.069% [at 18.6 µM] | fluorescence, % of fluorescent control [16] 0.0295% [at 18.6 µM] | Potency [19] | Potency [18]

CCCCCCCCCCCCCCC(=O)O
inactive: Potency [1] | Potency [2] | Potency [3] | outcome [5] | Potency [20] | outcome [6] | outcome [7] | outcome [8] | outcome [9] | outcome [10] | outcome [17] | outcome [11] | outcome [12] | outcome [13] | outcome [14] | outcome [15] | outcome [16]

CCOC(=O)COc1cc(-n2ncc(C(F)(F)F)c(C)c2=O)c(F)cc1Cl
inactive: Potency [1] | Potency [2] | Potency [3] | Potency [4] | outcome [7] | outcome [8] | outcome [9] | outcome [10] | outcome [17] | outcome [11] | outcome [12] | outcome [13] | outcome [14] | outcome [15] | outcome [16] | Potency [19] | Potency [18]

Cc1ccc(C(=O)c2ccc(CC(=O)O)n2C)cc1
inactive: Potency [1] | Potency [2] | Potency [3] | Potency [4] | outcome [5] | fluorescence, relative to Rose Bengal [6] 0.352% [at 18.6 µM] | fluorescence, % of fluorescein control [7] 0.0458% [at 18.6 µM] | fluorescence, % of triamterene [8] -0.184% [at 18.6 µM] | fluorescence, % of fluorescent control [9] 0.256% [at 18.6 µM] | activity change [11] -0.0078% [at 18.6 µM] | fluorescence, % of fluorescent control [12] 0.0035% [at 18.6 µM] | fluorescence, % of Rose Bengal [13] 0.0726% [at 18.6 µM] | fluorescence, % of fluorescent control [14] -0.117% [at 18.6 µM] | fluorescence, % of fluorescein control [15] -0.0798% [at 18.6 µM] | fluorescence, % of fluorescent control [16] -0.0013% [at 18.6 µM]

O=C(O)CNC(=O)c1ccc(CO)o1
inactive: Potency [1] | Potency [2] | Potency [3] | Potency [4] | outcome [5] | outcome [6] | outcome [7] | outcome [8] | outcome [9] | outcome [11] | outcome [12] | outcome [13] | outcome [14] | outcome [15] | outcome [16]

CCCCCCCCN1CCCC1=O
inactive: Potency [1] | Potency [2] | Potency [3] | Potency [4] | outcome [5] | outcome [7] | outcome [8] | outcome [9] | outcome [10] | outcome [17] | outcome [11] | outcome [12] | outcome [13] | outcome [14] | Potency [19] | Potency [18]

CC(=O)N1C[C@H](O)C[C@H]1C(=O)O
inactive: Potency [1] | Potency [2] | Potency [3] | outcome [5] | Potency [20] | outcome [6] | outcome [7] | outcome [8] | outcome [9] | outcome [10] | outcome [17] | outcome [11] | outcome [12] | outcome [13] | outcome [14] | outcome [15] | outcome [16] | Potency [19] | Potency [18]

CC(N)C12CC3CC(CC(C3)C1)C2 (stereo not given)
inactive: Potency [1] | Potency [2] | Potency [3] | Potency [4] | outcome [5] | outcome [6] | outcome [7] | outcome [9] | outcome [10] | outcome [17] | outcome [11] | outcome [12] | outcome [13] | outcome [14] | outcome [16]
